# Bioassay records as filed in PubChem BioAssay.
# In the library only some 8% were active in any assay of this set; here they are far more common.
# Marburg entry inh = inhibitors of Marburg virus binding or cell entry | 1.8% of 300,000 active | Potency, µM (doses to about 37.8 µM), hits mostly inhibitors | AID 540276 | Marburg virus pseudotyped entry inhibition, cell reporter; calls by dose curve; tested in HEK293 cells
# FMDV antiviral = blocks foot and mouth disease virus; FMDV antiviral cell-based qHTS; Potency, µM (titrated, usually from 57.9 µM), usual class: inhibitors; 1.2% of 410,000 active; AID 1159524; calls by dose curve; tested in HEK293T cells; also: read-out not given here; nearly all actives have a fitted effect of over 45% in size
# LASV entry inh = Lassa virus entry inhibition | AID 540256 | Potency, µM (doses to about 37.9 µM), hits mostly inhibitors | Lassa virus pseudotype entry inhibition, cell reporter | 1.2% of 300,000 active; calls by dose curve; tested in HEK293 cells; also: nearly all actives have a fitted effect of over 50% in size
# SARS PLP yeast = blocks SARS-CoV papain-like protease in a yeast assay; 0.19% of 330,000 active; Potency, µM (doses to about 32.9 µM), usual class: activators; S. cerevisiae expressing SARS-CoV PLpro, growth rescue; AID 485353; calls by dose curve; also: nearly all actives have a fitted effect of over 55% in size
# HCMV inh = blocks human cytomegalovirus replication. HFF cells, HCMV-luciferase reporter, 72 h; stronger effect = lower value. activity change, negative = inhibition, % at 57.5 µM. 4.5% of 410,000 active; in the data active = activity change below about -60%; inconclusive = no clear call, values can overlap the other calls; inactive = above about -39%
#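 Two compound doses tested in HFFs infected with HCMV-luciferase, MOI 1 PFU/cell, 72 h at 37C. Lysate luminescence read with OneGlo; data normalized against buffer-only and 10uM Salinomycin inhibitor controls.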
# HCV inh = HCV inhibition; Huh7.5.1 HCVcc-Cre infection, luciferase reporter, 44 h; 3.4% of 340,000 active; Potency, µM (highest dose often 41.8 µM), most hits filed as inhibitors; active = well fitted inhibition curve with a large enough effect; inconclusive = small, poorly fitted or top-dose-only effect, or another doubt; inactive = no such curve, though single readings can be large or run the other way
#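 HCVcc-Cre virus at an moi near 0.5 was added right after compound to cells cultured 4 h from seeding (1,000 cells/well). Luciferase activity was determined 44 h later, 15 min after substrate addition at RT.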
# Numbers stand for hits; 0 = inactive; ? = inconclusive; - = not tested or not shown; + = active, no number; [ ] = another dose, or the depositor's remark.
SMILES,Marburg entry inh,FMDV antiviral,LASV entry inh,SARS PLP yeast,HCMV inh,HCV inh
COc1ccccc1N(C(=O)c1snc(C(N)=O)c1N)C(C(=O)NC1CCCCC1)c1cccc(OC)c1OC (stereo not drawn),?,0,?,0,?,?
COc1cc(CNCCO)ccc1OCC(=O)Nc1ccc(Br)cc1,0,0,0,0,0,5.6µM
O=C(NCC1Cc2cccc(-c3cnccn3)c2O1)c1ccc(F)c(Cl)c1 (stereo not drawn),-,0,-,-,-,-
CCc1cc2c(N3CCN(c4ccccc4)CC3)ncnc2s1,?,25.1µM,?,0,-70.0,8.91µM
Cc1ccc(S(=O)(=O)n2nccc2-c2c(-c3ccc(Cl)cc3)noc2C)cc1,?,0,?,0,-95.9,14.1µM
O=C(NCCCN1CCOCC1)c1ccc2c(c1)N(Cc1cccc(Cl)c1)C(=O)c1ccccc1S2,-,0,0,-,-89,-
O=C(NCCc1ccncc1)c1cnn(-c2ncc3c(n2)-c2ccccc2CCC3)c1C1CC1,-,0,-,-,-,-
Cc1cc(OCC(=O)Nc2ccc(N3CCN(C(=O)c4ccco4)CC3)cc2)cc(C)c1Cl,0,6.31µM,0,0,0,?
Cc1ccc(Sc2ccc(CN3CCCC3)cc2[N+](=O)[O-])cc1,-,0,-,0,0,?
Oc1cccc(C(=S)N2CCCCC2)c1,0,0,0,0,?,0
Cc1sc(NC(=O)c2ccco2)c(CN2CCN(Cc3ccccc3)CC2)c1C,13µM,0,?,0,0,?
N=C1S/C(=C\c2ccc(-c3cccc(Cl)c3)o2)C(=O)N1c1nccs1,3.16µM,0,?,0,-77.9,0
CCN(CC)S(=O)(=O)c1ccc(-c2nnc(SCC(=O)c3ccc(OC)cc3)o2)cc1,0,?,0,0,0,0
CN(C)c1ccc(Nc2nc3ccccc3n3nnnc23)cc1,0,?,0,-,-61.8,-
COc1ccc(Cl)cc1C(=O)Nc1ccc(NC(=O)c2ccco2)cc1,0,0,0,0,-,?
COc1cc(/C=N/NC(=O)c2sc(N)c(C#N)c2C)ccc1O,4.47µM,0,0,0,0,0
COc1ccc(C(C#N)N2CCC(c3ccccc3)=N2)cc1 (stereo not drawn),?,0,0,0,-72.8,0
CN(C1CCCCC1)S(=O)(=O)c1ccc(NC(=O)c2ccc(Br)o2)cc1,0,0,11µM,0,0,0
CCC1(c2cccc(O)c2)CCCCN(C)C1 (stereo not drawn),-,0,-,-,-68,0
CCCCCCN1C[C@@H](n2cc(-c3ccc(F)cc3)nn2)[C@H](O)C[C@H]1c1ccccc1,16µM,-,-,-,-,-
CC(C)c1ccc(Nc2ccc(C(=O)O)cc2[N+](=O)[O-])cc1,0,0,?,0,0,0
CCOc1c(Cl)cc(C(=O)N(Cc2ccc(N(C)C)cc2)Cc2ccco2)cc1Cl,0,0,?,-,0,-
COc1ccc(OC)c(NC(=O)c2cc(-c3cc(C)c(C)cc3O)n[nH]2)c1,0,0,?,0,?,0
CCN(CC)c1ccc(/C=N/NC(=O)c2ccccn2)cc1,?,0,11µM,0,0,?
Cc1ccc(O)c(C2=NNC(O)(C(F)(F)F)C2)c1 (stereo not drawn),0,0,?,0,0,11µM
SMILES,Marburg entry inh,FMDV antiviral,LASV entry inh,SARS PLP yeast,HCMV inh,HCV inh
Cc1nc(-c2cccc(NC(=O)c3ccc(-n4nccc4C)cc3)c2)cs1,0,22µM,?,0,0,10µM
CCS(=O)(=O)N1CCC(C(=O)NCc2ccc3c(c2)OCO3)CC1,0,0,0,0,0,0
CSc1ccc(Cc2ccc(Cl)cc2Cl)nn1,?,0,0,0,0,0
COc1ccc(NC(=O)[C@H](C)NC(=O)[C@@H]2Cc3ccccc3CN2C(=O)OC(C)(C)C)cc1,-,0,-,?,+,0
Oc1ccc(N=Nc2ccc(Br)cc2)c(O)c1,-,0,-,0,0,0
C=CCN=C1NN=C(c2cc(C)n(CCOC)c2C)CS1,?,4.47µM,?,0,-96.0,0
CCCn1c(N)c(C(=O)CSc2nc3ccccc3s2)c(=O)[nH]c1=O,?,?,?,0,-66.1,?
CCCCn1c(O)c(C(C)=NCc2cc(OC)cc(OC)c2)c(=O)[nH]c1=O,0,0,0,0,0,?
COc1cccc(CNC(=O)CCCn2nc(C)c3c(C)n(-c4ccc(C)cc4)nc3c2=O)c1OC,0,?,0,0,?,13µM
Cc1ccc(C2(C)NC(=O)N(CC(=O)Nc3ccc(S(=O)(=O)Nc4nccs4)cc3)C2=O)cc1 (stereo not drawn),0,0,0,-,0,0
Clc1ccc(CO[C@@H](Cn2ccnc2)c2ccc(Cl)cc2Cl)cc1,0,-,-,-,-,-
Cc1csc(NC(=O)c2ccc(Cl)cc2[N+](=O)[O-])n1,?,0,0,0,0,1.58µM
Cn1cnc([N+](=O)[O-])c1NC(C)(C)C,0,0,0,0,0,0
COc1cc(=O)n2c(c1C(=O)N(C)Cc1nonc1C)CCN(Cc1cc(C)ccc1C)CC2,-,0,-,-,-,-
COc1cc(C(=O)Nc2nnc(CC(=O)NCc3ccccc3)s2)cc(OC)c1OC,-,0,-,?,0,0
Cc1c(C(=O)NC2CC(=O)N(c3ccc4c(c3)OCCO4)C2)cccc1[N+](=O)[O-] (stereo not drawn),0,0,0,0,0,0[8.37 µM]
Cc1ccc(S(=O)(=O)N2CCOCC2)cc1NC(=O)c1cc2c(s1)CCC2,0,0,0,0,0,0
COC(=O)CN1C(=O)CSc2ccc(S(=O)(=O)Nc3cccc(C)c3C)cc21,-,0,?,-,0,-
Cc1ccc(NC2=Nc3ccccc3N3C2=Nc2c(c(C)nn2-c2ccccc2)C3c2ccc(O)c(O)c2)cc1 (stereo not drawn),?,0,?,0,-63.8,0
COc1cccc2cc(C(=O)NCc3ccc(C)cc3)c(=O)oc12,0,0,0,0,-,0
Cc1c(C(=O)NCc2ccc(Cl)c(Cl)c2)sc(=O)n1Cc1ccc(S(C)(=O)=O)cc1,-,35µM,-,-,-80,-
COc1ccc(-c2cc3nc(-c4ccccc4)cc(N4CCN(C(C)=O)CC4)n3n2)cc1,-,?,-,-,0,-
Cc1ccc(-c2nc3scc(CCNS(=O)(=O)c4ccc(C)c(C)c4)n3n2)cc1,-,0,0,-,0,-
CN(C)c1ccc(/C=C/c2nc3ccccc3s2)cc1,2µM,5.01µM,2.24µM,0,-92.2,0
O=C(CCNS(=O)(=O)c1cccs1)Nc1nccs1,0,0,0,0,0,0
SMILES,Marburg entry inh,FMDV antiviral,LASV entry inh,SARS PLP yeast,HCMV inh,HCV inh
CCOC(=O)NN=C1C[C@@H](O)[C@@H](O)[C@@H]2[C@H]3C(=O)N(c4ccc(F)cc4F)C(=O)[C@@H]3CC[C@H]12,0,-,?,-,-,-
COCCCN=C1NN=C(c2cc(C)n(Cc3ccco3)c2C)CS1,16µM,0,?,0,0,0
C[C@H](c1ccccc1)N1C[C@H](COCc2ccccc2)Oc2cc(N3CCC[C@H]3CO)ccc2S1(=O)=O,-,0,-,-,-64,-
O[C@H]1C[C@H](c2ccccc2)N(CC2CCCCC2)C[C@@H]1n1cc(-c2ccc(F)cc2)nn1,-,?,-,-,-101,-
COC(=O)c1ccc(C(=O)NC2CCCc3c2cnn3-c2ccccc2F)nc1 (stereo not drawn),-,0,-,0,0,0
COC(=O)c1c(NC(=O)C2COc3ccccc3O2)sc2c1CCN(C(C)=O)C2 (stereo not drawn),0,35µM,?,0,0,?
CCOC(=O)N1CCN(C(=O)c2ccc3c(c2)N(C)C(=O)/C(=C\c2ccc(OCC)c(OC)c2)S3)CC1,11µM,35µM,5µM,0,?,10µM
CCc1ccccc1NS(=O)(=O)c1ccc2[nH]cc(C(=O)NCC3CCCO3)c(=O)c2c1 (stereo not drawn),0,0,0,0,0,0
